INS promoter inh = TRM-6 insulin promoter activity inhibition | inhibition, % at 2 µM | TRM-6 cells (human fetal islet line), insulin promoter-eGFP reporter, imaging; reporter expression induced with tamoxifen | 130,000 tested, 0.9% active;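 active means inhibition above the mean plus 3 SD, with well images judged a real hit on visual review, cut at about 60% in these data, passing the limit was not always enough; inconclusive means inhibition over the cutoff but images rejected on review; inactive means inhibition not above the cutoff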
Insulin prom up = MIN6 insulin promoter up-regulation. MIN6 insulin promoter-GFP reporter, high-content imaging; hits give high values. z-score at 5 µM. 190,000 tested, 0.3% active. AID 1625;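 active means z-score above 3 at 5 µM with at least 500 cells counted in the well; inconclusive means wells under 500 cells, flagged as cytotoxic or low count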
WT yeast gro inh = growth inhibition of WT yeast, mitochondrial fusion screen | inhibition, % at 10 µM | mitochondrial fusion phenotypic screen, WT strain | 190,000 tested, 2.1% active; in the data active means inhibition above about 58%; tested in S. cerevisiae
ROMK mod = human ROMK K+ channel modulation, primary screen | P48048 | Tet-inducible ROMK, thallium flux fluorescence; actives lie on both sides | B-score at 10 µM | 130,000 tested, 2% active;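 active means signal ratio slope over the read window, or its plate-corrected B-score, at least 3 SD from the plate mean, either direction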;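 further: B-score of the F/F0 ratio slope over 7 to 12 s after thallium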
KCC2 mod = modulators of human KCC2 chloride dependent transport; Q9H2X9; KCC2 cells, thallium flux FluoZin-2 fluorescence; B-score of Tl+ flux slope (higher = more flux/activation; lower = inhibition) at 10 µM; 190,000 tested, 2.2% active;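 active means thallium flux slope and its plate-corrected score both differing from the plate sample mean at a set confidence after two filtering rounds, in either direction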;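 further: slope of fluorescence scaled to starting intensity during 10 to 20 s after thallium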
Target sequence (Q9H2X9 whole entry, looked up): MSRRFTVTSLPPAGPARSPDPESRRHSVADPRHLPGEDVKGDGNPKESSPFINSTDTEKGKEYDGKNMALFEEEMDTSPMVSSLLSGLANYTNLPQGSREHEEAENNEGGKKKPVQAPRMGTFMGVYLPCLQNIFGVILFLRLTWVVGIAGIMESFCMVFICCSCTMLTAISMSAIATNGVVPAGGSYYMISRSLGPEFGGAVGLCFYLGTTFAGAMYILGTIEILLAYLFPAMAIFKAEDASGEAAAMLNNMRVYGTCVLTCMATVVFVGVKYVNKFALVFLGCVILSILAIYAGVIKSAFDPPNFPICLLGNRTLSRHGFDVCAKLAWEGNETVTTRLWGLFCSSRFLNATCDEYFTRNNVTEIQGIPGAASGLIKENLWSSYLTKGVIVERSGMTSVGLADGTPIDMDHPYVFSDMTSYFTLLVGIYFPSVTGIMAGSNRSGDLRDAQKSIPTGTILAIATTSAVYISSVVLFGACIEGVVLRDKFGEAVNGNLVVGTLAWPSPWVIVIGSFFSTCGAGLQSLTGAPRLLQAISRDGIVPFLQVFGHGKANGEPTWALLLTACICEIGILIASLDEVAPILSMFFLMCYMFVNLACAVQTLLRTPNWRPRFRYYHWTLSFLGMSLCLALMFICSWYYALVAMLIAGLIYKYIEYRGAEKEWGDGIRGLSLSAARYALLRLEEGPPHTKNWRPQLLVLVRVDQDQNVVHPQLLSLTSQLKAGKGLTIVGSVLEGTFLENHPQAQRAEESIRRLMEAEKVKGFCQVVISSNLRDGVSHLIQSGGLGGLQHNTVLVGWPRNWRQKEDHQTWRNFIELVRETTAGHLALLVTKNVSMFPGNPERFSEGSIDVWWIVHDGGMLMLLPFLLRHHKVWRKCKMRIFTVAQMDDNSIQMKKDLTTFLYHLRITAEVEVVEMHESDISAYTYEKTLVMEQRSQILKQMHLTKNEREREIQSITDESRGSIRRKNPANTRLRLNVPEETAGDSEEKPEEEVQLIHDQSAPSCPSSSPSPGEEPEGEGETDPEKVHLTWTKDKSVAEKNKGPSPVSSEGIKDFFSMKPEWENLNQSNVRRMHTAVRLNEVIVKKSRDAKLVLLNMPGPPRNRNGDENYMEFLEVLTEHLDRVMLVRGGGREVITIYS
L major viab = Leishmania major promastigote growth inhibition; Leishmania major promastigotes, resazurin fluorescence viability; inhibition, % at 10 µM; 200,000 tested, 9% active; AID 1063; in the data active means inhibition above about 50%;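 further: promastigotes grown with compound for 44 hours at 28 °C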
KCC2 secondary = KCC2 (human) modulation, secondary assay; shares compounds with KCC2 mod; HEK293-KCC2, thallium flux, FluoZin2 fluorescence; hits give high values; normalised thallium flux (F/F0 slope) at 10 µM; 3,700 tested, 15% active; AID 1713;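 active means thallium flux slope above the same plate's solvent-only control mean plus 3 SD; inconclusive means the two replicate wells disagree; inactive means no significant difference from solvent-only control wells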
KCC2 bumet counter = bumetanide-insensitive thallium flux in KCC2 cells with ouabain, counter-screen | shares compounds with KCC2 mod | HEK293-KCC2 + bumetanide/ouabain, thallium flux FluoZin2; hits give high values | normalized thallium flux at 10 µM | 3,700 tested, 49% active | AID 1714;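 active means thallium entry rate above the same plate's blocked-transporter control wells by more than 3 SD; inconclusive means the two repeat wells disagree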;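 further: raw slope of fluorescence over initial fluorescence between 10 and 20 s after thallium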
KCC2 secondary2 = KCC2 (human) modulation, second secondary assay | shares compounds with KCC2 mod | HEK293-KCC2, thallium flux FluoZin2 fluorescence; actives lie on both sides; F/F0 rise rate, 10–20 s post-thallium | normalized thallium flux at 10 µM | 3,700 tested, 23% active | AID 1715;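 active means thallium flux slope more than 3 SD above or below the plate's solvent-only control mean, mostly below; inconclusive means the two repeat wells disagreed; inactive means no significant shift from solvent-only controls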
HEK counter1 = counter-screen for KCC2 modulators: effect in parental HEK293 cells | shares compounds with KCC2 mod | thallium flux FluoZin2, ouabain; baseline-ratio fluorescence slope, 10–20 s after thallium | thallium flux rate (normalised fluorescence) at 10 µM | 3,700 tested, 46% active | AID 1716;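 active means thallium flux rate significantly above the same plate's solvent-only control wells, beyond their mean plus 3 SD; inconclusive means the two replicate wells gave conflicting results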
KCC2 retest ouab = confirmation of human KCC2 modulators with ouabain; shares compounds with KCC2 mod; AID 1717; 3,700 tested, 48% active; HEK293-KCC2, thallium flux FluoZin2 fluorescence; bidirectional: low = inhibitor, high = activator; raw Tl+ flux slope (below DMSO = inhibition, above = activation) at 10 µM;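 active means thallium flux slope beyond 3 SD from same-plate DMSO control mean in most replicates, usually higher, sometimes lower; inconclusive means repeat tests gave conflicting results; inactive means no significant difference from controls in most replicates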;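 further: slope of initial-normalized fluorescence between seconds 10 and 20 after thallium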
HEK293 Tl flux2 = parental HEK flux effect, counter-screen 2; shares compounds with KCC2 mod; HEK293 parental, thallium flux FluoZin-2 fluorescence slope; thallium flux slope at 10 µM; 3,700 tested, 33% active;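 active means thallium flux slope above the same plate's solvent-control mean plus 3 SD in both duplicate wells; inconclusive means duplicate wells that disagreed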;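 further: run without ouabain in cells lacking the KCC2 cotransporter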
Large screens that a line does not name were inactive (follow-up assays come after a bar, where shown). The list is not random: actives were taken first. Their share in the collection is about 12%.

Cc1[nH]n(-c2ccc(Cl)cc2)c(=O)c1C(=O)c1ccccc1	KCC2 mod 8.1 (no result: Insulin prom up) | KCC2 secondary inactive | KCC2 bumet counter 0.02 | KCC2 secondary2 inactive | HEK counter1 0.016 | KCC2 retest ouab 0.027 | HEK293 Tl flux2 0.019
CC(=O)Nc1ccc(OCC(O)CN2C(C)CCCC2C)cc1 (stereo not given)	none
O=C(NC(=S)Nc1ccc(CN2CCOCC2)cc1)c1ccc([N+](=O)[O-])cc1	KCC2 mod 4.6 (no result: INS promoter inh, ROMK mod) | KCC2 secondary inactive | KCC2 bumet counter 0.0097 | KCC2 secondary2 inactive | HEK counter1 0.012 | KCC2 retest ouab inactive | HEK293 Tl flux2 0.013
CCCN1C(=O)/C(=C/c2ccc3c(c2)OCO3)NC1=S	KCC2 mod 44.9 (no result: INS promoter inh, Insulin prom up) | KCC2 secondary 0.0257 | KCC2 bumet counter 0.071 | KCC2 secondary2 inactive | HEK counter1 0.092 | KCC2 retest ouab 0.0602 | HEK293 Tl flux2 0.0219
COc1ccc2nc(/C(C#N)=C\c3ccc(Oc4ccc([N+](=O)[O-])cn4)cc3)[nH]c2c1	none (no result: ROMK mod)
CC1Cc2ccccc2N1C(=O)CSc1ncc(-c2ccc(F)cc2)n1C (stereo not given)	KCC2 mod -4.2 (no result: INS promoter inh, ROMK mod) | KCC2 secondary inactive | KCC2 bumet counter inactive | KCC2 secondary2 0.024 | HEK counter1 0.006 | KCC2 retest ouab 0.013 | HEK293 Tl flux2 inconclusive
S=C(Nc1ccc(Cl)cc1Cl)NC1CCN(Cc2ccccc2)CC1	KCC2 mod -3.7, L major viab 92 (no result: INS promoter inh, ROMK mod) | KCC2 secondary inactive | KCC2 bumet counter inconclusive | KCC2 secondary2 inactive | HEK counter1 inactive | KCC2 retest ouab 0.021 | HEK293 Tl flux2 inconclusive
Cc1c(N2C(=O)C3C4C=CC(C5CC45)C3C2=O)c(=O)n(-c2ccccc2)n1C (stereo not given)	none (no result: INS promoter inh, WT yeast gro inh, ROMK mod, L major viab)
CCO[C@@H]1OC(C(=O)NC2CC2)=C[C@H](c2ccc3c(c2)OCO3)[C@H]1CCCO	none (no result: INS promoter inh, ROMK mod)
CCCn1c(=O)c2ccccc2n2c(SCc3cc(=O)n4ccsc4n3)nnc12	none (no result: Insulin prom up, WT yeast gro inh)
O=C(CN(Cc1ccccc1)C(=O)CCC(=O)Nc1ccccn1)NCc1ccco1	none (no result: INS promoter inh, ROMK mod)
Cc1cc(=O)n(Cc2ccc(OC(C)C)cc2)c(=S)[nH]1	none (no result: Insulin prom up, KCC2 mod) | KCC2 secondary inconclusive | KCC2 bumet counter 0.015 | KCC2 secondary2 inactive | HEK counter1 0.016 | KCC2 retest ouab inconclusive | HEK293 Tl flux2 inactive
O=C(Nc1nnc(-c2ccc(Cl)cc2)o1)C1CCCCC1	KCC2 mod 5.26 (no result: INS promoter inh, ROMK mod, L major viab) | KCC2 secondary inactive | KCC2 bumet counter 0.0217 | KCC2 secondary2 inactive | HEK counter1 0.0151 | KCC2 retest ouab 0.0285 | HEK293 Tl flux2 0.018
CCOC(=O)N1CCN(C(=O)Nc2cccc(Cl)c2)CC1	none (no result: INS promoter inh, Insulin prom up, KCC2 mod)
CC(=O)N1CCCc2cc(S(=O)(=O)CCC(=O)N3CCN(c4cccc(C)c4)C(C)C3)ccc21 (stereo not given)	KCC2 mod -3.6 (no result: INS promoter inh, ROMK mod) | KCC2 secondary inactive | KCC2 bumet counter inactive | KCC2 secondary2 inactive | HEK counter1 inactive | KCC2 retest ouab inactive | HEK293 Tl flux2 inactive
CC(C)COC(=S)Nc1ccccc1	KCC2 mod 9.3 (no result: ROMK mod) | KCC2 secondary inactive | KCC2 bumet counter 0.01 | KCC2 secondary2 inactive | HEK counter1 0.01 | KCC2 retest ouab inconclusive | HEK293 Tl flux2 inconclusive
O=[N+]([O-])c1ccccc1/C=C/C=N/n1c(-c2ccccc2)n[nH]c1=S	WT yeast gro inh 61.1, KCC2 mod 9.28 | KCC2 secondary 0.0128 | KCC2 bumet counter 0.0949 | KCC2 secondary2 inactive | HEK counter1 0.0112 | KCC2 retest ouab 0.0409 | HEK293 Tl flux2 0.0118
CCc1ccc(/C=C2\SC(=S)N(CCCC(=O)Nc3ccccn3)C2=O)cc1	none (no result: ROMK mod)
CCSC(=S)c1c(C)[nH]n(-c2ccccc2)c1=O	KCC2 mod 101 (no result: INS promoter inh, WT yeast gro inh, ROMK mod, L major viab) | KCC2 secondary 0.046 | KCC2 bumet counter 0.1 | KCC2 secondary2 inactive | HEK counter1 0.061 | KCC2 retest ouab 0.067 | HEK293 Tl flux2 0.028
COC(CN(C)C(C(=O)NC1CCCCC1)c1ccccc1)OC (stereo not given)	none
COc1ccc2c(-c3ccccc3)cc(SC(C)C(N)=O)nc2c1 (stereo not given)	KCC2 mod 5.47, L major viab 80.8 (no result: INS promoter inh) | KCC2 secondary inactive | KCC2 bumet counter 0.00805 | KCC2 secondary2 inactive | HEK counter1 0.0143 | KCC2 retest ouab inactive | HEK293 Tl flux2 inconclusive
Cn1nc(-c2ccc(N3CCOCC3)c(NS(=O)(=O)c3ccc(Cl)cc3)c2)c2ccccc2c1=O	KCC2 mod 5.8 (no result: ROMK mod) | KCC2 secondary inactive | KCC2 bumet counter inactive | KCC2 secondary2 inactive | HEK counter1 inactive | KCC2 retest ouab inactive | HEK293 Tl flux2 inactive
O=C(Nc1nc2ccsc2c(=O)s1)c1ccc(F)cc1	KCC2 mod 3.8 (no result: INS promoter inh, WT yeast gro inh, L major viab) | KCC2 secondary inactive | KCC2 bumet counter inconclusive | KCC2 secondary2 inactive | HEK counter1 0.011 | KCC2 retest ouab inactive | HEK293 Tl flux2 inactive
O=c1c2cc(Br)ccc2[nH]c(=S)n1Cc1ccccn1	KCC2 mod 35.1 | KCC2 secondary inconclusive | KCC2 bumet counter 0.071 | KCC2 secondary2 0.044 | HEK counter1 0.0457 | KCC2 retest ouab 0.0572 | HEK293 Tl flux2 0.0205
CCOc1ccccc1N1CCN(c2nc3ccccc3nc2C(C#N)C(=O)OC)CC1 (stereo not given)	none (no result: INS promoter inh, KCC2 mod) | KCC2 secondary inactive | KCC2 bumet counter inactive | KCC2 secondary2 inactive | HEK counter1 inactive | KCC2 retest ouab inactive | HEK293 Tl flux2 inactive
COc1ccc(C2/C(=C(/O)c3ccc(C)cc3)C(=O)C(=O)N2C)cc1 (stereo not given)	none (no result: KCC2 mod)
CCn1ncc(CN2CCCC(CNC(=O)c3ccc(F)cc3)C2)c1C (stereo not given)	KCC2 mod -6.2 | KCC2 secondary inactive | KCC2 bumet counter inactive | KCC2 secondary2 inactive | HEK counter1 inactive | KCC2 retest ouab inactive | HEK293 Tl flux2 inactive
O=C(CNCc1cccs1)Nc1ccc(S(=O)(=O)N2CCCCC2)cc1	none
CCOc1ccc(S(=O)(=O)NC2CCCCCC2)cc1	none (no result: INS promoter inh)
Cc1cc2n(n1)SC(Nc1ccc(F)c(Cl)c1)N2 (stereo not given)	none (no result: ROMK mod)
COc1ccc(NC(=O)Cn2c(=O)sc3ccccc32)c(OC)c1	KCC2 mod -2.9 (no result: INS promoter inh, ROMK mod) | KCC2 secondary inactive | KCC2 bumet counter inactive | KCC2 secondary2 inactive | HEK counter1 inconclusive | KCC2 retest ouab inactive | HEK293 Tl flux2 inactive
O=C(O)CCNc1cc2ccccc2cc1C(=O)O	KCC2 mod 5.55 (no result: ROMK mod) | KCC2 secondary inactive | KCC2 bumet counter inactive | KCC2 secondary2 inactive | HEK counter1 inactive | KCC2 retest ouab inactive | HEK293 Tl flux2 inactive

Assay outcomes deposited in PubChem BioAssay by several laboratories.
